The record followed here is PubChem BioAssay (NCATS).

Results filed as inconclusive are left out. Activity calls are given as the source filed them. Unless noted, the call rests on the fitted dose curve; in most records, active means well fitted curve in the direction sought with a large enough effect; inconclusive means small, poorly fitted or top-dose-only effect, or another doubt; inactive means no such curve, though single readings can be large; an effect the other way counts as inactive or inconclusive.

The target in test [1] is ATP-dependent DNA helicase Q1 (Homo sapiens) (UniProt P46063). In words: qHTS Validation Assay for Inhibitors of RecQ-Like Dna Helicase 1 (RECQ1) (AID 2353). The note with it: recombinant RECQ1 helicase DNA unwinding assay; series mostly up to 25.6 µM. The gist of the method:
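50 nM RECQ1T1 preincubated 15 min with compound in Tris pH 8.0 buffer with MgCl2, DTT, Tween-20 and 2.5 ug/ml poly(dI-dC); started with 200 nM TAMRA/BHQ-2 forked duplex and 2 mM ATP. Unwinding read as fluorescence (525/598 nm), two reads 2 h apart.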
On the technique in general: Quantitative high-throughput screening tests each substance at several concentrations.

In test [2] the target is RecQ-like DNA helicase BLM (Homo sapiens) (UniProt P54132). The test is described as follows: qHTS Validation Assay for Inhibitors of Bloom's syndrome helicase (BLM) (AID 2364). The conditions noted are these: BLM helicase DNA unwinding, fluorescence, in vitro; series mostly up to 57.1 µM. The gist of the method: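 BLM 50 nM in 25 mM Tris-HCl pH 8.0, 5 mM NaCl, 2 mM MgCl2, 1 mM DTT, 0.01% Tween-20, 2.5 ug/ml poly(dI-dC); 15 min cpd preinc, RT. Start: 200 nM forked DNA + 2 mM ATP (final). TAMRA read, 2 reads 2 h apart.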

Test [3] is described as follows: Cytometric Cell-Based qHTS for Inhibitors of the mTORC1 Signaling Pathway in MEF (Tsc2-/-, p53-/-) Cells (AID 2660). Further: potency means the concentration at half of the fitted maximal effect. The note with it: mTORC1 pathway cytometry; series mostly up to 38.3 µM. In short, it runs like this:
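Immunofluorescence qHTS of rpS6 Ser235/236 phosphorylation: MEFs (Tsc2-/-, p53-/-) treated 24 h, 37 C, in DMEM + 10% FBS. Alexa-488 signal normalized to PI count, referenced to rapamycin (7.5 nM) and DMSO; PI cell number recorded for viability.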

Test [4] is described as follows: High Content Imaging Cell-Based qHTS for Inhibitors of the mTORC1 Signaling Pathway in MEF (Tsc2-/-, p53-/-) Cells (AID 2666).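 Further: percent of cells scored positive for phospho-rpS6 Ser235/236 immunostaining by imaging.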 Further: potency means the concentration at half of the fitted maximal effect. The conditions noted are these: series mostly up to 38.3 µM. The gist of the method:
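Read-out: % positive cells per well, with thresholds from highest- and lowest-signal wells, based on phospho-rpS6 (Ser235/236) intensity normalized to Hoechst nuclear stain. Cells: Tsc2-/-, p53-/- MEFs carrying empty vector; compound 24 hrs, 37 degree Celsius.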

A short description of test [5]: High Content Imaging Cell-Based qHTS for Inhibitors of the mTORC1 Signaling Pathway in MEF Cells (AID 2667). Further: potency means the concentration at half of the fitted maximal effect. The conditions noted are these: series mostly up to 38.3 µM. In short, it runs like this:
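MEF (Tsc2-/-, p53-/-, WT Tsc2 re-expressed); cpd 24 h, 37 °C; PFA fix; Alexa-488 anti-p-rpS6 Ser235/236, PI, Hoechst; IN Cell imaging; Hoechst/Alexa-488 intensity ratio; % active cells, thresholds set from rapamycin and DMSO wells.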

A short description of test [6]: Cytometry Cell-Based qHTS for Inhibitors of the mTORC1 Signaling Pathway in MEF cells (AID 2668). Further: potency means the concentration at half of the fitted maximal effect. The note with it: mTORC1 pathway readout; series mostly up to 38.3 µM. The gist of the method: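 Read-out: phospho-rpS6 Ser235/236 immunofluorescence normalized to propidium iodide intensity, scored as % active cells against a rapamycin (7.5 nM) threshold. Cells: Tsc2-/-, p53-/- MEFs stably expressing WT Tsc2, compound-treated 24 hrs at 37 degree Celsius.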

Test [7] is described as follows: Validation screen for small molecules that induce DNA re-replication in MCF 10A normal breast cells (AID 463097). Further: nearly all actives have a fitted effect of over 60% in size. The conditions noted are these: MCF 10A cells, DNA re-replication phenotype imaging; series mostly up to 46.1 µM. The gist of the method:
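250 MCF 10A cells/well; compound pin-transferred; 48 hr, 37 C, 5% CO2; Hoechst 40 min; imaged 405/500-530 nm. Hits = more high-intensity nuclei.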

Test [8] addresses Ubiquitin carboxyl-terminal hydrolase 2 (Homo sapiens) (UniProt O75604). In words: qHTS Validation Assay for Inhibitors of Ubiquitin-specific Protease USP2a Using CHOP2 as the Reporter (AID 463106). The conditions noted are these: USP2a cleavage of CHOP2 reporter, enzymatic; series mostly up to 38.3 µM. In short, it runs like this: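 USP2 core (10nM final) was preincubated with compound for 30min at RT in 20mM Tris-HCl pH 8.0, 2mM CaCl2, 2mM beta-mercaptoethanol, 0.05% CHAPS. Ub-CHOP2 and reporter substrate (25nM each) were added, and fluorescence (Ex 485/Em 531nm) was read after 60min.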

Test [9] concerns the target Tumor susceptibility gene 101 protein (Homo sapiens) (UniProt Q99816). In words: qHTS Validation Assay for Iinhibitors of HIV-1 Budding by Blocking the Interaction of PTAP/TSG101 (AID 485342; calls by dose curve). The conditions noted are these: TSG101-PTAP binding, fluorescence polarization, 4-point titration; series mostly up to 115 µM. In short, it runs like this: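 FP read-out: FITC-PTAP peptide, 50 nM final, binding Tsg101 binding domain, 10 uM final; 20 min r.t.; 10 mM HEPES pH 7.5, 0.15 M NaCl, 0.01% Tween 20, 3 mM EDTA, 0.1 mM TCEP.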

Test [10] concerns the target DNA polymerase III PolC-type (Bacillus subtilis (strain 168)) (UniProt P13267). The test is described as follows: qHTS Validation Assay for the Inhibitors of DNA Replication in Gram-Positive Bacteria (AID 485295).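 Further: reconstituted holoenzyme with PolC plus beta clamp SSB and primase; PicoGreen fluorescence of double-stranded DNA made on primed circular M13 template.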 The conditions noted are these: Gram-positive bacterial DNA replication assay; series mostly up to 57.1 µM. The gist of the method:
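PicoGreen fluorescence (ex 480–485/em 535–540 nm) reports dsDNA synthesized on ssM13Gori template with dNTPs/NTPs. Enzyme: holoenzyme rebuilt from purified PolC, beta subunit, SSB and primase. Compound preincubated before substrate addition; RT throughout.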

Chain of Tumor susceptibility gene 101 protein (Homo sapiens) (Q99816 whole entry, looked up, the tested form may be a part): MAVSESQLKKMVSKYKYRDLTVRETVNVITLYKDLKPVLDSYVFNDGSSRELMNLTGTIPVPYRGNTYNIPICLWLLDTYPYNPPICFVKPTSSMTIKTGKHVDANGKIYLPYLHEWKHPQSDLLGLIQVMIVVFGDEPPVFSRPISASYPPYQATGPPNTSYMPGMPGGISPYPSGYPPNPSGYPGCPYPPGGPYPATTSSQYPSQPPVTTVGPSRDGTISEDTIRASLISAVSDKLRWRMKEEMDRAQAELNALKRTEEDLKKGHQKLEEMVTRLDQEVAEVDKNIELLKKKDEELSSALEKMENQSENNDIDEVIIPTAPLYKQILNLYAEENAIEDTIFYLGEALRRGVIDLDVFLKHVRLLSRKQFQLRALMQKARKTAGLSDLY
Chain of Ubiquitin carboxyl-terminal hydrolase 2 (Homo sapiens) (O75604 whole entry, looked up): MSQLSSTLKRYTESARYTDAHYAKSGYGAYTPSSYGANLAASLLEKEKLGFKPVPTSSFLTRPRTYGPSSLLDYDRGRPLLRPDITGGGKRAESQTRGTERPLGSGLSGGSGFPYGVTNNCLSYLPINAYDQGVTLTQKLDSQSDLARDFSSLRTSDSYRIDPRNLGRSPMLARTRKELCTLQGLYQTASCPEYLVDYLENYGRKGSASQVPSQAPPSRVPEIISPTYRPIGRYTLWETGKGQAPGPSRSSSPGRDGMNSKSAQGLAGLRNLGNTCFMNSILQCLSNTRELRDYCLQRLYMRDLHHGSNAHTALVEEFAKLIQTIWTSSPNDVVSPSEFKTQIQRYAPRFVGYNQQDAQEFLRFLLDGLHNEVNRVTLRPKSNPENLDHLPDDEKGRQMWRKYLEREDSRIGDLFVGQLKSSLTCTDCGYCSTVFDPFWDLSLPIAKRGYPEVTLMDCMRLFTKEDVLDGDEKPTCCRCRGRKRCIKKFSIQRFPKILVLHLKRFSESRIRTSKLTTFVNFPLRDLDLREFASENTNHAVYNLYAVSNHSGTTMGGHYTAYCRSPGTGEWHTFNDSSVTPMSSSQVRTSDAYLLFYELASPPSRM
Chain of ATP-dependent DNA helicase Q1 (Homo sapiens) (P46063 whole entry, looked up): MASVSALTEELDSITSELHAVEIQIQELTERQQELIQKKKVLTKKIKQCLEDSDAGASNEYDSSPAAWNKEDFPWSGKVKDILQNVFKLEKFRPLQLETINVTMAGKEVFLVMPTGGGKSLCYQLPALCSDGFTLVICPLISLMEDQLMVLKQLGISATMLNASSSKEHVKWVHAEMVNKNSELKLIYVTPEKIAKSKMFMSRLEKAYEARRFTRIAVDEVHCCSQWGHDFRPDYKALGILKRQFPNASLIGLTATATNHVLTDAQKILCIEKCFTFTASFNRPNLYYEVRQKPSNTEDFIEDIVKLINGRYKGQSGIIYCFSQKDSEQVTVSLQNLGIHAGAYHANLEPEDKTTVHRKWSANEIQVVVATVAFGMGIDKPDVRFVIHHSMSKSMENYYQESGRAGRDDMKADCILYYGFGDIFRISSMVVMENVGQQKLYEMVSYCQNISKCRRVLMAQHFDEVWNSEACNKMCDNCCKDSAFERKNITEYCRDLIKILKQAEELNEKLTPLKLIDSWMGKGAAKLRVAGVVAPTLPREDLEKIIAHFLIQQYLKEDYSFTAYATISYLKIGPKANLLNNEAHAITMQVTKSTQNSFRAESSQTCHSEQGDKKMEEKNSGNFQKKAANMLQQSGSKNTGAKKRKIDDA
Chain of RecQ-like DNA helicase BLM (Homo sapiens) (P54132 whole entry, looked up): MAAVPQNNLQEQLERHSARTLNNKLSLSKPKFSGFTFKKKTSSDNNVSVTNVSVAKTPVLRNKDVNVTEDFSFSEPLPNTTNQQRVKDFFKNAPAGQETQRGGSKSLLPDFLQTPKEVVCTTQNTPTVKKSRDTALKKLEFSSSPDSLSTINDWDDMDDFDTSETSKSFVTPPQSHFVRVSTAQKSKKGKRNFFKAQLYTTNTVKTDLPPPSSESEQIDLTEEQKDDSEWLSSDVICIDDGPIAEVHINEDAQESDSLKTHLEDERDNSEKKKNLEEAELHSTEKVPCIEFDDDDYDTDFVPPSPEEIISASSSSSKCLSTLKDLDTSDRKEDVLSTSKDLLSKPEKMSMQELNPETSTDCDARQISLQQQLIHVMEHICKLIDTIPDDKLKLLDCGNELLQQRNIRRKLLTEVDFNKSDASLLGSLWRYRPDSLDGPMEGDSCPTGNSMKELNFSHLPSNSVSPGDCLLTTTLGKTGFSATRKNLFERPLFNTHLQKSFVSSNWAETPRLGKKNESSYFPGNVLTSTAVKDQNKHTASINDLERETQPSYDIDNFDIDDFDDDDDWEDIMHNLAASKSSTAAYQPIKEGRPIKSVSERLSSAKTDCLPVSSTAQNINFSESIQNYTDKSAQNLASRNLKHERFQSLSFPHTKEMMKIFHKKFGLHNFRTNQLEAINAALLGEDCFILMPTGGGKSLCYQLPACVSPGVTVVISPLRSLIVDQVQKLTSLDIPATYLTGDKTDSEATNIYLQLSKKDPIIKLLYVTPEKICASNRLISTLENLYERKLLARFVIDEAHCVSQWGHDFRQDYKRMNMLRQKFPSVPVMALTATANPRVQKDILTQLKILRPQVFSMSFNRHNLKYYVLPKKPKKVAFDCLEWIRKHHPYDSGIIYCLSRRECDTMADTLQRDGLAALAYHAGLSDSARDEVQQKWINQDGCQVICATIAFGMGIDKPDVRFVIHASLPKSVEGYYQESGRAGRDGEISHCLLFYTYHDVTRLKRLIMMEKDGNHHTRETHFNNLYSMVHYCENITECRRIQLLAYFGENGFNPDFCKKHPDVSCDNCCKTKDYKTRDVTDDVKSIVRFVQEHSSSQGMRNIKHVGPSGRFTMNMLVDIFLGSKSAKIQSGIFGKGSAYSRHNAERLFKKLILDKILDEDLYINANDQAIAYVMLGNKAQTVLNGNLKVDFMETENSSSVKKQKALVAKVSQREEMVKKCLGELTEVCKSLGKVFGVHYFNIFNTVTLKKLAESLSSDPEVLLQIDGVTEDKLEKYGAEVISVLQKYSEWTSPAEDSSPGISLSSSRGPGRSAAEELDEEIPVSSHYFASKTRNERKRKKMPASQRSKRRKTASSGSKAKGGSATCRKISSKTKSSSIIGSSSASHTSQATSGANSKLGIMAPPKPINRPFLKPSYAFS
Chain of DNA polymerase III PolC-type (Bacillus subtilis (strain 168)) (P13267 whole entry, looked up): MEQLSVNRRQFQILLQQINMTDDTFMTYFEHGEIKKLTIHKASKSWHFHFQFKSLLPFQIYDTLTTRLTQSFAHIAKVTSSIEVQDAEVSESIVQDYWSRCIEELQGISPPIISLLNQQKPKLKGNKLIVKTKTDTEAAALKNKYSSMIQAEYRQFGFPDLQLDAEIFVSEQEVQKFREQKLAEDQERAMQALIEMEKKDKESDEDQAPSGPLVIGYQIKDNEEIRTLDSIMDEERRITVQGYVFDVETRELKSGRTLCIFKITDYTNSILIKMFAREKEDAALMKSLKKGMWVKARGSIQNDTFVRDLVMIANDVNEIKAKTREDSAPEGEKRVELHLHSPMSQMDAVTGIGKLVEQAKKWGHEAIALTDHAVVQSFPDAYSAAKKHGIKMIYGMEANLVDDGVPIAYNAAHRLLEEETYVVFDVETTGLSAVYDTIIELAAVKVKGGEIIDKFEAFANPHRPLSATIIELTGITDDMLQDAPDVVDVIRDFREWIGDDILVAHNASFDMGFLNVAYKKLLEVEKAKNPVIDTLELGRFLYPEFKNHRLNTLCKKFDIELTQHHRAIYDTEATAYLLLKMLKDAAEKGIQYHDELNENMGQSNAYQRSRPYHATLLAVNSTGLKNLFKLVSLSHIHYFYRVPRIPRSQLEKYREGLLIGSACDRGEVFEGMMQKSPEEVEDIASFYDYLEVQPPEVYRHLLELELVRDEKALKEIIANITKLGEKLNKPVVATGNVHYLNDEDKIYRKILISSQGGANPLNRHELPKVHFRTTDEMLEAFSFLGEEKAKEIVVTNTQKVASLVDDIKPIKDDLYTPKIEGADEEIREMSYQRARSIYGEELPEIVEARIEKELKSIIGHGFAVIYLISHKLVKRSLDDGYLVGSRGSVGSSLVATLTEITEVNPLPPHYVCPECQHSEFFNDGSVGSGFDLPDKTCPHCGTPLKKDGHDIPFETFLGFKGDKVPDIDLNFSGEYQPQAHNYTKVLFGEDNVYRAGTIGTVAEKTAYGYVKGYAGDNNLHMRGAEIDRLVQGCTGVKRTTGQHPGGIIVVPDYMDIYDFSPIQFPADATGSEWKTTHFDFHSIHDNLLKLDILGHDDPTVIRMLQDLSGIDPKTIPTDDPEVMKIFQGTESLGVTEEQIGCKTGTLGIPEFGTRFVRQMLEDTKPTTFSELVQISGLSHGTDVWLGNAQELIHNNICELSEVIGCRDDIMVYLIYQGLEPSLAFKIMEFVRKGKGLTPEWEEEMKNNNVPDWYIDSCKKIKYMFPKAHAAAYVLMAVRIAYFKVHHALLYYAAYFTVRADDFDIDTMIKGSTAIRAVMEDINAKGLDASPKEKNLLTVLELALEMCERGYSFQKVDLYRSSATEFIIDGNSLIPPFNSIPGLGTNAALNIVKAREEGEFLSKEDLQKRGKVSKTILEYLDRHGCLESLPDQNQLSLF

As to `CCN(CC)CCOC(=O)C1(C2CCCCC2)CCCCC1`, the Potency result in [1], in test [3], in test [4], in [5] and in test [6] was “inactive” in each case. Further, the call in test [2], in [7], in test [8] and in [9] was inactive.

Regarding `CC(C)(C(=O)O)c1ccc(C(O)CCCN2CCC(C(O)(c3ccccc3)c3ccccc3)CC2)cc1` (stereo not given), the Potency result in test [1], in [3], in [4], in test [5] and in [6] was “inactive” throughout. Besides, the outcome in test [7], in [8] and in test [9] was inactive.

Regarding `CC(CN1c2ccccc2Sc2ccccc21)N(C)C` (stereo not given), the Potency result in test [1], in test [3] and in [4] was “inactive” each time. Besides, the molecule was called inactive in test [8] and in test [9].

As for `C#CCN(C)Cc1ccccc1`, the Potency entry in [1], in test [3], in [4], in [5] and in test [6] was “inactive” each time. The molecule was classed as inactive in [7], in test [8] and in test [9].

For `CNCCC(Oc1ccc(C(F)(F)F)cc1)c1ccccc1` (stereo not given), the Potency entry in [1] and in [4] was “inactive” throughout. For the same molecule, the call in [8] and in test [9] was inactive.

As to `O=C1N=C(O)CN1/N=C/c1ccc(-c2ccc([N+](=O)[O-])cc2)o1`, the Potency result in test [1], in [3], in [4], in [5] and in [6] was “inactive” each time. Besides, the result in [7], in [8] and in test [9] was inactive.

As for `Nc1ncnc2c1ncn2[C@@H]1O[C@H](CO)[C@@H](O)[C@H]1O`, the Potency entry in [3], in [4], in [5] and in test [6] was “inactive” in each case. For the same molecule, the molecule was classed as inactive in [8] and in test [9].

For the molecule `CC(=O)OCC(=O)[C@@]1(O)CC[C@H]2[C@@H]3CCC4=CC(=O)CC[C@]4(C)[C@H]3C(=O)C[C@@]21C`, the Potency result in test [1], in test [3], in test [4], in [5] and in [6] was “inactive” each time. Further, the molecule was classed as inactive in test [7], in test [8] and in [9].

As for `OCc1cc(C(O)CNCCCCCCOCCCCc2ccccc2)ccc1O` (stereo not given), the Potency entry in test [1], in [3] and in test [4] was “inactive” each time. In addition, the molecule was classed as inactive in test [8] and in test [9].

For `CNCC(O)c1ccc(O)c(O)c1` (stereo not given), the Potency result in test [1], in test [3], in [4], in [5] and in [6] was “inactive” in each case. The molecule was called inactive in [7], in test [8] and in test [9].

`CC(C)C(=O)c1c(C(C)C)nn2ccccc12`: the Potency result in [1], in test [3], in test [4], in test [5] and in test [6] was “inactive” in each case. The molecule was called inactive in test [7], in [8] and in [9].

Regarding `CC1=C(/C=C/C(C)=C/C=C/C(C)=C/C(=O)O)C(C)(C)CCC1`, the Potency result in test [1], in [3], in test [4], in test [5] and in test [6] was “inactive” each time. In addition, the molecule was called inactive in test [8] and in test [9].

On to `CCN(CC)CCCC(C)Nc1c2ccc(Cl)cc2nc2ccc(OC)cc12` (stereo not given), for which the result in test [2] and in test [9] was inactive. The Potency in test [3] was 16.5 µM (active); in test [4] it was 18.5 µM (active); in test [5], 14.7 µM (active).

`CC1=C(CC(=O)O)c2cc(F)ccc2/C1=C\c1ccc(S(C)=O)cc1` (stereo not given): the Potency result in test [1], in test [3], in test [4], in test [5] and in test [6] was “inactive” each time. The outcome in [7], in test [8] and in test [9] was inactive.

On to `C[C@]12CC[C@@H]3c4ccc(O)cc4CC[C@H]3[C@@H]1CCC2=O`, for which the Potency result in test [1], in [3], in test [4], in test [5] and in test [6] was “inactive” throughout. Also, the result in test [7], in test [8] and in test [9] was inactive.

Turning to `CCN(CC)C(C)CN1c2ccccc2Sc2ccccc21` (stereo not given), the Potency result in test [3], in test [4], in test [5] and in test [6] was “inactive” throughout. Also, the call in test [8] and in test [9] was inactive.

For the molecule `CC(C)(C)[C@]1(O)CCN2C[C@H]3c4ccccc4CCc4cccc(c43)[C@@H]2C1`, the Potency result in test [3], in test [4] and in test [5] was “inactive” in each case. Further, the Potency in test [6] is 5.85 µM (active). For the same molecule, the result in test [8] and in test [9] was inactive.

As to `COCCOC(=O)C1=C(C)NC(C)=C(C(=O)OC/C=C/c2ccccc2)C1c1cccc([N+](=O)[O-])c1` (stereo not given), the Potency entry in test [3], in test [4], in test [5] and in test [6] was “inactive” each time. The result in test [8] and in test [9] was inactive.

Regarding `Nc1cc(=O)[nH]c(N)n1`, the Potency entry in [1], in [3], in [4], in test [5] and in [6] was “inactive” throughout. Further, the result in [7], in [8] and in test [9] was inactive.

Consider `CN(C)CCOC(C)(c1ccccc1)c1ccccn1` (stereo not given), for which the Potency entry in [1], in test [3], in test [4], in test [5] and in test [6] was “inactive” each time. The molecule was classed as inactive in test [7], in test [8] and in test [9].

Regarding `CC(C)(C)c1onc(OCP(=O)(O)O)c1CC(N)C(=O)O` (stereo not given), the Potency entry in test [1], in [3], in test [4], in test [5] and in test [6] was “inactive” in each case. Moreover, the molecule was called inactive in test [7], in test [8] and in test [9].

For `C[C@]12C[C@H](O)[C@H]3[C@@H](CCC4=CC(=O)CC[C@@]43C)[C@@H]1CC[C@@H]2C(=O)CO`, the Potency result in test [3], in [4] and in test [5] was “inactive” throughout. Also, the outcome in test [8], in [10] and in [9] was inactive.

Consider `CNC(=O)Oc1ccc2c(c1)[C@]1(C)CCN(C)[C@@H]1N2C`, for which the Potency result in [1], in [3], in test [4], in test [5] and in test [6] was “inactive” each time. Further, the call in test [7], in test [8] and in test [9] was inactive.

Consider `COc1ccc(Cl)cc1C(=O)NCCc1ccc(S(=O)(=O)NC(=O)NC2CCCCC2)cc1`, for which the Potency result in [1], in test [3], in [4], in test [5] and in [6] was “inactive” throughout. Further, the molecule was called inactive in test [7], in test [8] and in test [9].

With `CC[C@H]1CN2CCc3cc(OC)c(OC)cc3[C@@H]2C[C@@H]1C[C@H]1NCCc2cc(OC)c(OC)cc21`, the Potency entry in test [1], in test [4] and in [5] was “inactive” in each case. Besides, the outcome in test [8] and in test [9] was inactive.

Turning to `COC(=O)C1=C(C)NC(C)=C(C(=O)OC)C1c1ccccc1[N+](=O)[O-]`, the Potency entry in test [1], in test [4], in test [5] and in test [6] was “inactive” each time. In addition, the molecule was classed as inactive in test [8] and in test [9].
